The results in this text go back to PubChem BioAssay (Tox21).

Values joined by “and” are separate entries in the source; they are usually repeats but may differ in a detail not shown here. Equal entries are not always repeated. Results filed as inconclusive are left out. More than one record can exist for a structure, and the calls need not agree. Active and inactive are the calls of the source. Unless noted, the call rests on the fitted dose curve; in most records, active means well fitted curve in the direction sought with a large enough effect in the repeat runs; inconclusive means weak or mixed curves; inactive means no such curve, though single readings can be large; an effect the other way counts as inactive or inconclusive.

Assay [1] in a line: qHTS assay to identify small molecule agonists of the androgen receptor (AR) signaling pathway in the presence of an antagonist - cell viability counter screen (AID 1259379). Further: nearly all actives have a fitted effect of over 25% in size. Further: potency means the concentration at half of the fitted maximal effect.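 On activity change, negative = cytotoxicity: MDA-kb2 human breast cancer cells carrying an MMTV luciferase reporter; series mostly up to about 92 µM.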 The procedure, abridged: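 Fluorescence from CellTiter-Fluor, added after 15 hr and read 1 hr later, gave cell viability. Cells were MDA-kb2 exposed to compounds (15 concentrations) in the presence of 3.0uM nilutamide at 37C, 0% CO2.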

Assay [2] is described as follows: qHTS assay to identify small molecule agonists of the estrogen receptor beta (ER-beta) signaling pathway - cell viability counter screen (AID 1259380). Further: nearly all actives have a fitted effect of over 30% in size. Further: potency means the concentration at half of the fitted maximal effect. A digest of the protocol:
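Same-well viability counter screen. Cells: ER-beta-UAS-bla HEK293T, plated 6 hr before compound, in 2% charcoal-stripped FBS. Compound exposure 16 hr, 37C; viability by CellTiter-Glo luminescence after 30 min at room temperature.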

The target in assay [3] is Androgen receptor (Homo sapiens) (UniProt P10275). Nature of the assay: qHTS assay to identify small molecule agonists of the androgen receptor (AR) signaling pathway in the presence of an antagonist (AID 1259381; calls by dose curve; further: nearly all actives have a fitted effect of over 15% in size). A digest of the protocol:
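Cells are MDA-kb2 (human breast carcinoma, MMTV-luc, AR/GR responsive). Nilutamide is present at 3.0uM final throughout; compounds are added at 15 concentrations and incubated 16hr at 37C before ONE-Glo luminescence detection.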

Assay [4] can be described thus: qHTS assay to identify small molecule antagonists of the estrogen receptor beta (ER-beta) signaling pathway - cell viability counter screen (AID 1259382). Further: nearly all actives have a fitted effect of over 55% in size. Further: potency means the concentration at half of the fitted maximal effect.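 On activity change, negative = cytotoxicity: HEK293T cells carrying ER-beta-UAS-bla reporter stimulated with estradiol; series mostly up to about 92 µM.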 The procedure, abridged: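 Following a 6 hr plating period, HEK293T cells carrying a UAS-driven beta-lactamase reporter under ER-beta control received compounds and 1nM E2 (final). After 16 hr at 37C and 2 hr substrate loading, CellTiter-Glo luminescence indicated viability.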

In assay [5] the target is Estrogen receptor (Homo sapiens) (UniProt P03372). The experiment in a line: qHTS assay to identify small molecule agonists of the estrogen receptor alpha (ER-alpha) signaling pathway in the presence of an antagonist (AID 1259383; calls by dose curve; further: top concentration of the series differs between compounds; nearly all actives have a fitted effect of over 15% in size). The procedure, abridged: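 Cells are hormone-deprived for 5 days (charcoal-stripped FBS, no phenol red), plated for 24hr, spiked with 10.0nM ICI-182,780, then dosed at 15 concentrations. After 22hr at 37C, ONE-Glo luminescence reports ERE-luciferase activity.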

Assay [6] in a line: qHTS assay to identify small molecule agonists or antagonists of the thyroid stimulating hormone receptor (TSHR) signaling pathway - wild type cell line counter screen (AID 1259384; calls by dose curve). The procedure, abridged: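 Counter screen in untransfected Hek293: compounds (15-point titration, triplicate) plus phosphodiesterase inhibitor Ro20-1724 added after 18 h plating; 30 min RT. Intracellular cAMP via competitive d2/cryptate immunoassay, 1 h incubation.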

In assay [7] the target is Thyrotropin receptor (Homo sapiens) (UniProt P16473). Nature of the assay: qHTS assay to identify small molecule antagonists of the thyroid stimulating hormone receptor (TSHR) signaling pathway (AID 1259385; calls by dose curve; further: nearly all actives have a fitted effect of over 20% in size). A digest of the protocol: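 Antagonist mode: compound-treated TSHR-expressing HEK293 cells were stimulated with 1.5 ng/mL TSH (final) in presence of Ro20-1724 for 30 min at RT. HTRF cAMP detection after 1 h; each compound tested at 15 concentrations, triplicate.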

Assay [8] in a line: qHTS assay to identify small molecule agonists of the estrogen receptor alpha (ER-alpha) signaling pathway in the presence of an antagonist - cell viability counter screen (AID 1259386).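 Further: cells exposed to compounds for 22 h at 37 °C before the viability read; nearly all actives have a fitted effect of over 30% in size.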 Further: potency means the concentration at half of the fitted maximal effect. On activity change, negative = cytotoxicity: series mostly up to about 92 µM. The procedure, abridged: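 Cells are starved of estrogens for 5 days in charcoal-stripped serum, seeded for 24hr and co-treated with ICI-182,780 (10.0nM final) and test compounds. After 22hr at 37C, viability is read as CellTiter-Fluor fluorescence.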

Assay [9] concerns the target Progesterone receptor (Homo sapiens) (UniProt P06401). The experiment in a line: qHTS assay to identify small molecule agonists of the progesterone receptor (PR) signaling pathway (AID 1346784; calls by dose curve; further: nearly all actives have a fitted effect of over 30% in size). A digest of the protocol:
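Using charcoal-stripped serum (2%) to limit endogenous steroids, PR-UAS-bla HEK 293T cells received compounds for 16 hr at 37C after 6 hr plating; beta-lactamase FRET fluorescence was recorded following 2 hr substrate loading at room temperature.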
On the % scale 0 is the no-effect control and ±100 the full control effect.

Thyrotropin receptor (Homo sapiens), sequence (P16473 whole entry, looked up): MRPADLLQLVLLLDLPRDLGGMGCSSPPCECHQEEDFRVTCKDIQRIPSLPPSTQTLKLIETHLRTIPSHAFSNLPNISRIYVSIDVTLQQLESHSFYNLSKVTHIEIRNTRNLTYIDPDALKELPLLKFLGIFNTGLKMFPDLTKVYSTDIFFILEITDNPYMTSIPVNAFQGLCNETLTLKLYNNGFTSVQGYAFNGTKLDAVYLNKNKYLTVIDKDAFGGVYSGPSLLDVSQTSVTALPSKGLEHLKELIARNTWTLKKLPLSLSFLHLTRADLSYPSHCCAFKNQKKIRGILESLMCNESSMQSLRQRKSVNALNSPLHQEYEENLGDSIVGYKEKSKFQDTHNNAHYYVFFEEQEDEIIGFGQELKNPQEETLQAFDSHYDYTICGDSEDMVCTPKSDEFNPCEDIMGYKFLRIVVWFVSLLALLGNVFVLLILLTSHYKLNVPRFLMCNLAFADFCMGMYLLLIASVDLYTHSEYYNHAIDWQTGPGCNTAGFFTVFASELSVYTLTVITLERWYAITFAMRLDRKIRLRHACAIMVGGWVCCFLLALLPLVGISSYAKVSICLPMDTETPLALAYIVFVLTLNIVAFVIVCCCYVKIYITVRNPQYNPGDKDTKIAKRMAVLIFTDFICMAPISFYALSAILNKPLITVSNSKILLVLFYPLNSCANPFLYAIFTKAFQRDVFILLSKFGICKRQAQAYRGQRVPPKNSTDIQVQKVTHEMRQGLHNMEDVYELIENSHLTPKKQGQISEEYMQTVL
Progesterone receptor (Homo sapiens), sequence (P06401 whole entry, looked up): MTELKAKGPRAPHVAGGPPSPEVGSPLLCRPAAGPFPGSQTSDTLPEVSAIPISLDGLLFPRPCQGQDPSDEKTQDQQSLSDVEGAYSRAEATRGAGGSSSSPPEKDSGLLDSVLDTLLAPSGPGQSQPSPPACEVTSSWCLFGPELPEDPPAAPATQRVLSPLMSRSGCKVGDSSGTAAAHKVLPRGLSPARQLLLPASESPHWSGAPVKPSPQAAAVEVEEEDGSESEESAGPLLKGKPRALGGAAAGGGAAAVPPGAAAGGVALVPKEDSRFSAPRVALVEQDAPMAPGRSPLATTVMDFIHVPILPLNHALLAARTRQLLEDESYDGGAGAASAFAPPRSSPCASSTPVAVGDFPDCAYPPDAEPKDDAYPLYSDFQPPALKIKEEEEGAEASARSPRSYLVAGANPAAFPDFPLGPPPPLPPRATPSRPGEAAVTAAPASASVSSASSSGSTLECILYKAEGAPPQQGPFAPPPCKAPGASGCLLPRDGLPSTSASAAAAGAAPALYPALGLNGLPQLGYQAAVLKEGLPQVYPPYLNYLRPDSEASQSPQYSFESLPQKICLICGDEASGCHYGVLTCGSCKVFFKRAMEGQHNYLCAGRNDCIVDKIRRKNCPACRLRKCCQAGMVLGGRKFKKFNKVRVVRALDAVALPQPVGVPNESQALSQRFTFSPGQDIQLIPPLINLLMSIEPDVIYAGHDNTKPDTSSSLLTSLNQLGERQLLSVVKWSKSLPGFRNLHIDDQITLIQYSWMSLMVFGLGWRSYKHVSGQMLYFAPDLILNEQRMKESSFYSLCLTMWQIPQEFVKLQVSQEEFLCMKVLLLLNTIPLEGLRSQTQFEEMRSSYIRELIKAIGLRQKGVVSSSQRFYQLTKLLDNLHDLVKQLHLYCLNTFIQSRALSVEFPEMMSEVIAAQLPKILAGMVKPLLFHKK
Estrogen receptor (Homo sapiens), sequence (P03372 whole entry, looked up): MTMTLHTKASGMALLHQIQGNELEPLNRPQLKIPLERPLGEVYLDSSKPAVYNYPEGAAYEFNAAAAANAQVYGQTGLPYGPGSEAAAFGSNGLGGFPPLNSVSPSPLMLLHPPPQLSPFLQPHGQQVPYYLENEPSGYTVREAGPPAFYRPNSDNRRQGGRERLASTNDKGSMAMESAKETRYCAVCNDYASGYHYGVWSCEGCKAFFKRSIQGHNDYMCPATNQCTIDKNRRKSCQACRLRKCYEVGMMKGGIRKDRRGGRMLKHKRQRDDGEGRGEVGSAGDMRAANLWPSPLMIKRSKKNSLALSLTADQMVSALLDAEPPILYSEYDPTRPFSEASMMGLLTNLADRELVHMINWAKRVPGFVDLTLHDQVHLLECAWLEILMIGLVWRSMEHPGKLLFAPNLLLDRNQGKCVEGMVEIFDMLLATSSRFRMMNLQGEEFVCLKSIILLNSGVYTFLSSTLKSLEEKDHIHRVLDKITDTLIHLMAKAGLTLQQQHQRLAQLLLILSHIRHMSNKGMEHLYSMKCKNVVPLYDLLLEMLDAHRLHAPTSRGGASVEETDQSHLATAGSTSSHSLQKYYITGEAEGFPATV
Androgen receptor (Homo sapiens), sequence (P10275 whole entry, looked up): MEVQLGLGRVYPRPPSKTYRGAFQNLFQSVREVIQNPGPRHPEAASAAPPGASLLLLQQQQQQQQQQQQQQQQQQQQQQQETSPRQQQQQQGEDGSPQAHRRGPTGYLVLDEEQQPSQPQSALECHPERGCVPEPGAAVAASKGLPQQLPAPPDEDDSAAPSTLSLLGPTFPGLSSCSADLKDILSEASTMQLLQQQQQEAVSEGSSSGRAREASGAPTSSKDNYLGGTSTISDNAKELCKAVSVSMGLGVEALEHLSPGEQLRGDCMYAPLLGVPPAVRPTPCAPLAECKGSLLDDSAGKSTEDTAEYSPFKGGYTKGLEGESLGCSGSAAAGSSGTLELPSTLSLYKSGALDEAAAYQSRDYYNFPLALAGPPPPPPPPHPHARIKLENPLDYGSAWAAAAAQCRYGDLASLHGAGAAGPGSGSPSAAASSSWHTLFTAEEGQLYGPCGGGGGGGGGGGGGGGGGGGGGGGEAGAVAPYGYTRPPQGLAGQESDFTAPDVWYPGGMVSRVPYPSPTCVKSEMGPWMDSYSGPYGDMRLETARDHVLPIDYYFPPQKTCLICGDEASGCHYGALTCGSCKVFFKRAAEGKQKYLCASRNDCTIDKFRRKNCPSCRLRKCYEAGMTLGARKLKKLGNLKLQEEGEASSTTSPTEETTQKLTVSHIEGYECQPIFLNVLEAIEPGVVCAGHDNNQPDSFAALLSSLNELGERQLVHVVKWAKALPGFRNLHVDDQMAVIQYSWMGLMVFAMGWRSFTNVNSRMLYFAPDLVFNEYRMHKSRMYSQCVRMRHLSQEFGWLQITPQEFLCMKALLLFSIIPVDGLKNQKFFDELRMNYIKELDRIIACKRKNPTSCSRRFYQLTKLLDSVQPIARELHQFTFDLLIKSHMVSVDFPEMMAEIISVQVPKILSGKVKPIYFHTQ

On to `CC(=O)OC1CCCCC1`, for which the Potency result in [1], in [2], in [3], in assay [4], in [5] and in [7] was “inactive” in each case. The Potency result in [8] was “inactive”. The compound was classed as inactive in assay [6] and in assay [9].

For `CCCCCCCCC(C)=O`, the Potency result in [1], in assay [2], in assay [3], in assay [4], in assay [5] and in assay [7] was “inactive” each time. In addition, in assay [8], the Potency entry is “inactive”. In addition, the outcome in assay [6] and in assay [9] was inactive.

Consider `O=C(O)Cc1ccc(OCCNC[C@H](O)c2ccccc2)cc1`, for which the Potency entry in assay [1], in assay [2], in assay [3], in [4], in assay [5] and in assay [7] was “inactive” in each case. For the same compound, the Potency result in assay [8] is “inactive”. The compound was classed as inactive in assay [6] and in assay [9].

Take `COc1cc(C=C2CCC/C(=C\c3ccc(O)c(OC)c3)C2=O)ccc1O`: the Potency in assay [1] is 26.6 µM (active); in assay [2], 33.5 µM (active). Also, the Potency entry in assay [3] and in assay [5] was “inactive” in each case. For the same compound, the compound was called inactive in assay [6].

As for `CO[Si](CCC1CCC2OC2C1)(OC)OC` (configuration not stated), the Potency entry in assay [1], in assay [2], in assay [3], in [4], in assay [7] and in assay [8] was “inactive” in each case. The compound was called inactive in assay [6] and in assay [9].

In the case of `CCCCN(C)C`, the Potency entry in assay [1], in [2], in assay [3], in [4], in assay [5] and in assay [7] was “inactive” in each case. The Potency entry in assay [8] was “inactive”. Also, the outcome in assay [6] and in [9] was inactive.

On to `O=C[C@H](O)[C@H](O)[C@H](O)CO`, for which the Potency result in assay [1], in assay [2], in assay [3], in assay [4], in assay [7] and in [8] was “inactive” each time. The call in [6] and in assay [9] was inactive.

For the compound `COC(=O)C1=C(C)NC(C)=C(C(=O)OCCCN2CCC(c3ccccc3)(c3ccccc3)CC2)C1c1cccc([N+](=O)[O-])c1` (configuration not stated), the Potency is 29.8 µM (active) in assay [1], 23.7 µM (active) in assay [2] and 23.7 µM (active) in assay [4]. Further, in assay [3], the Potency result is “inactive”. In addition, in [6], the compound was classed as inactive.

Consider `CCC(C)c1ccccc1` (configuration not stated), for which the Potency result in assay [1], in [2], in [3], in assay [4], in assay [5] and in assay [7] was “inactive” throughout. The Potency result in assay [8] was “inactive”. Besides, the call in assay [6] and in assay [9] was inactive.

As to `CCCCCCCCCCCCCc1ccccc1`, the Potency result in assay [1], in [2], in assay [4], in [5], in assay [7] and in assay [8] was “inactive” in each case. The result in assay [6] and in [9] was inactive.

Consider `CC(C)c1ccccc1N`, for which the Potency entry in [1], in assay [2], in assay [4], in [5], in assay [7] and in assay [8] was “inactive” throughout. Further, the compound was called inactive in [6] and in assay [9].

`C(=C/c1ccccc1)/c1ccccc1`: the Potency result in [1], in assay [2], in assay [4], in [5], in assay [7] and in [8] was “inactive” throughout. Besides, the result in [6] and in [9] was inactive.

On to `CCOC(=O)CN`, for which the Potency result in assay [1], in assay [2], in assay [4], in assay [7] and in [8] was “inactive” each time. Besides, the result in [6] and in assay [9] was inactive.

For the compound `Nc1cc(Cl)c([N+](=O)[O-])cc1O`, the Potency in assay [1] is 48.2 µM (active); in assay [8] it was 54 µM (active). Further, the Potency entry in assay [2], in assay [4], in assay [5] and in assay [7] was “inactive” in each case. The compound was classed as inactive in assay [6] and in assay [9].

With `CCCCCCC(C)OC(=O)COc1nc(F)c(Cl)c(N)c1Cl` (configuration not stated), the Potency result in assay [1], in assay [4], in [7] and in [8] was “inactive” throughout. For the same compound, in assay [2], the Potency is 68.6 µM (active). Moreover, the result in assay [6] and in [9] was inactive.

On to `CO[Si](CCCNCCNCCN)(OC)OC`, for which the Potency result in assay [1], in assay [2], in assay [4], in assay [5], in [7] and in assay [8] was “inactive” each time. The outcome in assay [6] and in assay [9] was inactive.

As for `NCCCCCCNCCCCCCN`, the Potency entry in assay [1], in [2], in assay [4], in [5] and in assay [8] was “inactive” each time. Also, the compound was classed as inactive in assay [9].

As for `CN1CN(C)CN(C)C1`, the Potency entry in assay [1], in [2], in assay [4], in [5], in [7] and in assay [8] was “inactive” in each case. For the same compound, the call in assay [6] and in assay [9] was inactive.

As to `OCCC(O)CO` (configuration not stated), the Potency result in [1], in [2], in assay [4], in assay [5], in assay [7] and in assay [8] was “inactive” throughout. Besides, the compound was called inactive in [6] and in [9].

Turning to `CSc1ccc2c(c1)N(CCC1CCCCN1C)c1ccccc1S2` (configuration not stated), the Potency in assay [1] was 54.3 µM (active) and 29.8 µM (active); in assay [2], 19.3 µM (active) and 18.8 µM (active); in assay [4], 15.3 µM (active) and 13.3 µM (active); in [8], 68.3 µM (active) and inactive. In assay [5], the Potency entry is “inactive”. The compound was called inactive in assay [6].

Consider `O=C=NCc1cccc(CN=C=O)c1`, for which the activity change, negative = cytotoxicity in assay [1] was -5.15% [at 19 µM] (inactive); in [2] it was 2.31% [at 19 µM] (inactive); in assay [4], 13% [at 19 µM] (inactive); in assay [8], 1.12% [at 19 µM] (inactive). Besides, the activation in assay [5] was 0.099% [at 19 µM] (inactive); in assay [9] it was -0.779% [at 19 µM] (inactive). For the same compound, the cAMP activity change in [6] is -0.613% [at 18.9 µM] (inactive). Moreover, in assay [7], the activity change, negative = inhibition was 2.52% [at 19 µM] (inactive).

Turning to `Cc1cc2c(C(C)C)c(O)c(O)c(C=O)c2c(O)c1-c1c(C)cc2c(C(C)C)c(O)c(O)c(C=O)c2c1O`, the Potency is 29.8 µM (active) in [1], 13.3 µM (active) in [2] and 23.7 µM (active) in [4]. In addition, the outcome in [6] was inactive. In assay [7], the Potency entry is “inactive”.

For the compound `Nc1ncnc2c1ncn2[C@@H]1O[C@H](COP(=O)(O)O)[C@@H](O)[C@H]1O`, the Potency result in assay [1], in assay [4], in assay [7] and in [8] was “inactive” in each case. In assay [2], the Potency is 26.6 µM (active). Also, the call in assay [6] and in [9] was inactive.

With `SCCCCCCCCS`, the Potency result in assay [1], in assay [2], in assay [4], in assay [7] and in [8] was “inactive” throughout. Also, the result in [6] and in assay [9] was inactive.

On to `Cc1cc(C)c(C=O)c(C)c1`, for which the Potency entry in assay [1], in assay [2], in [4], in assay [7] and in assay [8] was “inactive” throughout. In addition, the compound was classed as inactive in assay [6] and in assay [9].
